Compounds without any hit were thinned out: in the full panel of roughly 79,000, 15% have a hit. A number with no mark means an inactive call. Active and inactive are the calls of the source. Rule as the data show it: active = growth inhibition above about 70%; inactive = the rest. Where a SMILES comes first, the peptide text is derived from it. [ ]: non-standard residue; d: D form. The star is where a group is joined. ξ: configuration not given here. Cbz = O=C(OCc1ccccc1)*; ξM = CSCCC(N)C(=O)O
What was measured:
[1] = NCI Yeast Anticancer Drug Screen. Data for the rad50 strain (AID 155);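 also: 0% = growth of vehicle-only cultures of the same strain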; conditions: S. cerevisiae rad50 strain growth inhibition; at 50.0 µM; hits give high values
How it was run: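 Compounds were tested on a yeast strain with an engineered DNA damage repair alteration; the reported value is growth inhibition normalised to vehicle treatment.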

[2] = NCI Yeast Anticancer Drug Screen. Data for the mec2-1 strain (AID 157); conditions: S. cerevisiae mec2-1 strain, at 50.0 µM, hits give high values
How it was run: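 Vehicle-treated cultures served as reference for growth inhibition of compound-exposed mec2-1 yeast.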

[3] = NCI Yeast Anticancer Drug Screen. Data for the sgs1 mgt1 strain (AID 161);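 also: 0% = growth of cultures given vehicle only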; conditions: S. cerevisiae sgs1 mgt1 strain, at 50.0 µM, hits give high values
How it was run: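 Mutant yeast exposed to compound; growth scored against vehicle-only wells.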

[4] = NCI Yeast Anticancer Drug Screen. Data for the cln2 rad14 strain (AID 165);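 also: 0% = growth equal to vehicle treated cultures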; conditions: S. cerevisiae cln2 rad14 strain, at 50.0 µM, hits give high values
How it was run: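 Each compound was tested on cln2 rad14 yeast. Inhibition of growth was calculated against vehicle-exposed controls.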

[5] = NCI Yeast Anticancer Drug Screen. Data for the bub3 strain (AID 167); conditions: S. cerevisiae bub3 mutant strain, at 50.0 µM, hits give high values
How it was run: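 Growth of a checkpoint-deficient yeast mutant is measured after compound exposure. Values represent inhibition relative to vehicle.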

[6] = NCI Yeast Anticancer Drug Screen. Data for the mlh1 rad18 strain (AID 175); conditions: S. cerevisiae mlh1 rad18 strain growth inhibition; at 50.0 µM; hits give high values
How it was run: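 Vehicle-treated cultures served as the reference for growth inhibition in a yeast strain carrying DNA damage repair alterations exposed to each compound.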

Row | SMILES | growth inhibition [1] | growth inhibition [2] | growth inhibition [3] | growth inhibition [4] | growth inhibition [5] | growth inhibition [6]
1 | CCNc1ccc(C)cc1 | 55.4% | -4.1% | 0.1% | -14% | -5.15% | 33.5%
2 | Cc1nc(-n2nc(-c3ccccc3)cc2-c2ccccc2)sc1C(=O)CC(=O)C(=O)Nc1ccc(Cl)c(Cl)c1 | 6.15% | -5.55% | 24.6% | 13.8% | 48.5% | 24.8%
3 | N#C/C1=C(\N)CCSSSC1 | 30.8% | 25.9% | 17.4% | 21.3% | 9.5% | -0.2%
4 | CC(=O)Nc1c(C)n(C)n(-c2ccccc2)c1=O | -2.45% | -12.7% | 23.4% | 31.1% | 17.6% | 13.6%
5 | CS(=O)(=O)c1ccc(N2CCCCC2)c([N+](=O)[O-])c1 | 29.9% | 6.05% | 27.6% | 16.7% | 10.9% | -4.9%
6 | COCC(=O)C(C(C)=O)C(c1ccc2c(c1)OCO2)C(C(C)=O)C(=O)COC (stereo not given) | -40.5% | -8.25% | -18.9% | -39.5% | -5.75% | -2.6%
7 | O=C(NCCN1CCOCC1)c1ccc(I)cc1 | 31.8% | 28.9% | 45% | 38.4% | 32.1% | 43.3%
8 | CCOc1ccc(NC(=S)NC=C(C(N)=O)C(N)=O)cc1 | -47.3% | -41.3% | -10.7% | 19.2% | 3.9% | -22.6%
9 | Cc1ccc2nc(N(C)C)nc-2c2[nH]c(=O)[nH]c12 | -28.9% | -31.6% | -12.2% | 3.9% | -28.9% | -19.3%
10 | COC(=O)CC(c1ccccc1)N1CCOCC1 (stereo not given) | -12.3% | 19.4% | -10.2% | -20.4% | 7.35% | 12.8%
11 | COc1ccc(C2=NCCO2)cc1N | 3.6% | 0.45% | -13.7% | -5.5% | 4.35% | 11.4%
12 | CC1(C)COC(=O)OC1 | 17.8% | 11.5% | 16.4% | 12.8% | 14.8% | 16.9%
13 | CCC(CC)C(=O)OCCCC1CCCO1 (stereo not given) | 12.9% | 2.9% | 7.9% | -3.25% | -3.95% | 0.6%
14 | CSCCC(NC(=O)CNC(=O)CNC(=O)OCc1ccccc1)C(=O)O (stereo not drawn) (Cbz-Gly-Gly-[ξM]-OH) | 96.5% (active) | 98.7% (active) | 92.5% (active) | 98.4% (active) | 99% (active) | 96.7% (active)
15 | Cc1ccc2c(c1)[nH]c(=S)n2C=C1C(=O)NC(=O)NC1=O | -6.3% | -27.9% | -38% | -10.6% | -7.35% | -15.4%
16 | CCOC(=O)NC(Nc1ccc([N+](=O)[O-])cc1)(C(F)(F)F)C(F)(F)F | 45.4% | 40.2% | 22.8% | 32.1% | 42% | 59.1%
17 | C=CCCCCCC(O)C(O)C/C=C\C/C=C\CC (stereo not given) | 18.4% | 4.6% | 22.8% | -1.35% | 15.5% | 27.2%
18 | O=C1/C(=C/c2cccc3ccccc23)CCc2ccc([N+](=O)[O-])cc21 | -34.5% | -23.6% | -49.9% | -23.9% | 20.1% | -15.6%
19 | Cc1oc2ccccc2c(=O)c1CO | -12.6% | 13.2% | 2% | -9.85% | -11.1% | -12.2%
20 | COc1ccc(C(O)C(CN(C)C)CN(C)C)cc1 (stereo not given) | -0.75% | -19.6% | 6.65% | 8.15% | 8.7% | 10.8%

— PubChem BioAssay (NCI)
